GDH-TPI counter-1 = inhibits GDH-TPI coupling enzymes, artifact for Mtb FBA screen | GDH-TPI coupled enzyme counterscreen, NADH absorbance | inhibition, % at 4.8 µM | actives 1.2% (n = 360,000); in the data active = inhibition above about 30%
FBA Mtb inh = inhibitors of M. tuberculosis fructose-bisphosphate aldolase | P9WQA3 | purified M. tuberculosis FBA, fluorescence read-out | inhibition, % at 1 µM | actives 2.3% (n = 360,000)
Target sequence (P9WQA3 whole entry, looked up): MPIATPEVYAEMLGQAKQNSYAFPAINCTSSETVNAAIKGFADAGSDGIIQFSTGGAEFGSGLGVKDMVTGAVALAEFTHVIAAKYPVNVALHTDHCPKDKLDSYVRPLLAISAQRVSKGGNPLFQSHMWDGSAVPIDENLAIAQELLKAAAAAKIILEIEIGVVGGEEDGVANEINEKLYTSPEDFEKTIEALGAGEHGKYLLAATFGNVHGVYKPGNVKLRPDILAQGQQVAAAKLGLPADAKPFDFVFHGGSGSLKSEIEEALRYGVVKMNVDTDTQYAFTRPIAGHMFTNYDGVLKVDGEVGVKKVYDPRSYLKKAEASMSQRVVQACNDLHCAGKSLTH
BioA inh = BioA (M. tuberculosis) enzyme inhibition. purified M. tuberculosis BioA enzyme, plate reader. inhibition, % at 9.99 µM. actives 0.096% (n = 360,000); in the data active = inhibition above about 40%
BH1578 lux ind = quorum light induction in luxS cqsA deficient V. cholerae | actives 0.16% (n = 350,000) | activation, % at 18.7 µM | V. cholerae BH1578 lux reporter, luminescence, 6 h; in the data active = activation mostly above about 9.7%, no sharp cut-off
Mtb FBA inh conf = confirmation of M. tuberculosis fructose-bisphosphate aldolase inhibitors; shares compounds with FBA Mtb inh; purified M. tuberculosis FBA, fluorescence read-out; inhibition, % at 1 µM; actives 78% (n = 5,600)
GDH-TPI counter-2 = inhibits GDH-TPI coupling enzymes, flagging Mtb FBA hits; shares compounds with FBA Mtb inh; GDH-TPI coupled enzyme counterscreen, fluorescence; inhibition, % at 1 µM; actives 81% (n = 5,600); AID 652141; in the data active = inhibition above about 10%
GDH-TPI DR = GDH-TPI dose response counter-screen for Mtb FBA; IC50, µM; shares compounds with FBA Mtb inh; GDH-TPI coupled enzyme assay, fluorescence, artifact counterscreen; actives 79% (n = 170); call rule not given here
Of the large screens only hits and unclear results are named; the others gave an inactive call (follow-up assays come after a bar, where shown). An excerpt weighted towards active compounds, which were near 3% of everything screened. Rule as the data show it, unless noted: active = inhibition above about 27%; inactive = the rest.

NC(=O)c1ccc(Nc2nnc(-c3ccc(O)cc3)c3ccccc23)cc1	none (no result: BioA inh)
O=c1[nH]c2cc3c(cc2cc1C(c1nnnn1Cc1ccccc1)N1CCN2CCCC2C1)OCCO3 (centres undefined)	FBA Mtb inh 35 | Mtb FBA inh conf active | GDH-TPI counter-2 134
Cc1cc(C(=O)Nc2cccc3c2O[C@H](CN(C)S(=O)(=O)c2ccc(F)cc2)[C@H](C)CN([C@H](C)CO)C3=O)n(C)n1	none (no result: GDH-TPI counter-1, FBA Mtb inh, BH1578 lux ind)
C[C@H](CO)N1C[C@H](C)[C@H](CN(C)C(=O)NC2CCCCC2)OCCCC[C@H](C)Oc2ccc(NC(=O)C3CCCCC3)cc2C1=O	none (no result: GDH-TPI counter-1, FBA Mtb inh, BH1578 lux ind)
CCc1cc(=O)oc2cc(C)cc(OC(C)C(=O)NC3CCN(Cc4ccccc4)CC3)c12 (centres undefined)	FBA Mtb inh 51.1 | Mtb FBA inh conf inactive | GDH-TPI counter-2 inactive | GDH-TPI DR 2.99
CN(C)CCCNC(=O)C[C@@H]1CC[C@@H]2[C@H](COC[C@H](O)CN2S(=O)(=O)c2ccc(Cl)cc2)O1	none (no result: GDH-TPI counter-1, FBA Mtb inh, BH1578 lux ind)
CCCCc1cc(=O)oc2cc(C)cc(O)c12	none
Cc1cc(=O)oc2ccc(OCC(=O)NCc3ccco3)cc12	none
Cc1cc(=O)oc2cc(OCc3ccc(C(=O)N4CCN(c5ccccc5)CC4)cc3)ccc12	FBA Mtb inh 44 (no result: BioA inh) | Mtb FBA inh conf 121 | GDH-TPI counter-2 89
C#Cc1ccc([C@H]2C=C(C(=O)NCc3nc4ccccc4[nH]3)O[C@@H](OCCCCO)C2)cc1	none (no result: GDH-TPI counter-1, FBA Mtb inh, BH1578 lux ind)
COc1cccc(-c2nc(-c3ccc4c(c3)-c3ccccc3S4(=O)=O)c(-c3ccccc3)[nH]2)c1OC	FBA Mtb inh 30.7 | Mtb FBA inh conf inactive | GDH-TPI counter-2 inactive
Cn1cc2ccc(N)cc2n1	FBA Mtb inh 29 | Mtb FBA inh conf 68 | GDH-TPI counter-2 56
COc1cc(C(=O)N2c3ccccc3CC2C)cc(OC)c1OC (centres undefined)	none
CN(C(=O)COC(=O)c1ccc([N+](=O)[O-])cc1Cl)C1CCCCC1	none
COc1ccc(NC(=O)N(C)C[C@H]2Oc3ccc(NC(=O)Nc4ccc(C(F)(F)F)cc4)cc3CC(=O)N([C@@H](C)CO)C[C@@H]2C)cc1	none (no result: GDH-TPI counter-1, FBA Mtb inh, BH1578 lux ind)
COc1ccc(S(=O)(=O)N(C)C[C@H]2Oc3c(NS(C)(=O)=O)cccc3C(=O)N([C@@H](C)CO)C[C@H]2C)cc1	none (no result: GDH-TPI counter-1, FBA Mtb inh, BH1578 lux ind)
Cc1coc2c(C)c3oc(=O)c(CC(=O)N[C@@H](CC(C)C)C(=O)O)c(C)c3cc12	none
C[C@H]1CN([C@@H](C)CO)C(=O)c2cc(C#Cc3cccnc3)cnc2O[C@@H]1CN(C)Cc1ccc(F)cc1	none (no result: GDH-TPI counter-1, FBA Mtb inh, BH1578 lux ind)
CS(=O)(=O)Nc1ccc2c(c1)[C@H]1C[C@H](CC(=O)NCc3ccccc3F)O[C@H](CO)[C@H]1O2	none (no result: GDH-TPI counter-1, FBA Mtb inh, BH1578 lux ind)
COc1ccc(-c2nc3ccccc3o2)cc1OC	none
Cc1csc2nc3ccccc3c(=O)n12	FBA Mtb inh 39 (no result: BH1578 lux ind) | Mtb FBA inh conf 67 | GDH-TPI counter-2 38
COc1cccc(-c2nc(-c3ccccc3)c(-c3ccccc3)[nH]2)c1OCC(=O)O	FBA Mtb inh 84.1 | Mtb FBA inh conf 69.9 | GDH-TPI counter-2 53.5
COCC(=O)N1C[C@@H](C)[C@H](OC)CN(C)C(=O)c2cc(NC(=O)c3cnccn3)ccc2OC[C@@H]1C	none (no result: GDH-TPI counter-1, FBA Mtb inh, BH1578 lux ind)
O=C(C[C@@H]1C[C@H]2c3cc(NC(=O)NC4CCCC4)ccc3O[C@H]2[C@@H](CO)O1)NCc1ccc(Oc2ccccc2)cc1	none (no result: GDH-TPI counter-1, FBA Mtb inh, BH1578 lux ind)
CC(C)CC(C(=O)Oc1ccc2c3c(c(=O)oc2c1)CCC3)N1C(=O)c2ccccc2C1=O (centres undefined)	FBA Mtb inh 31 | Mtb FBA inh conf inactive | GDH-TPI counter-2 inactive | GDH-TPI DR 5.6
C=CCNc1sc(C(=O)c2ccc(C)cc2)c(N)c1C#N	none
C[C@@H]1CN([C@H](C)CO)C(=O)c2cc(-c3cccnc3)cnc2O[C@@H]1CN(C)C(=O)c1cccc(F)c1	none (no result: GDH-TPI counter-1, FBA Mtb inh, BH1578 lux ind)
Cc1c(NC(=S)N/N=C/c2ccc(Br)cc2)c(=O)n(-c2ccccc2)n1C	none (no result: BioA inh)
COc1ccc(Br)cc1C(=O)N/N=C/c1ccc([N+](=O)[O-])cc1	none (no result: BioA inh)
CN(C)/C=N/c1nc2nccc(-c3cccnc3)n2n1	FBA Mtb inh 27 (no result: BioA inh) | Mtb FBA inh conf 152 | GDH-TPI counter-2 107
COc1ccc(/C=C(\C#N)C(=O)OCC(=O)Nc2ccc(-c3nc4ccc(C)cc4s3)cc2)cc1	FBA Mtb inh 31 | Mtb FBA inh conf 119 | GDH-TPI counter-2 90
CN(C)C(=O)[C@]1(Cc2ccccc2N=[N+]=[N-])N=C(c2ccc(OCCCO)cc2)O[C@@H]1c1ccccc1	none (no result: GDH-TPI counter-1, FBA Mtb inh, BH1578 lux ind)
N#Cc1nnn2c1nc(N)c1c(Cl)cccc12	none (no result: GDH-TPI counter-1, BioA inh, BH1578 lux ind)
Cc1ccc(C(=O)/C=C/Nc2ccccc2C(N)=O)o1	FBA Mtb inh 32 | Mtb FBA inh conf 42 | GDH-TPI counter-2 24
Cc1cc(C)n2c(nc3ccccc32)c1C(=O)NCc1ccccc1	FBA Mtb inh 48 | Mtb FBA inh conf inactive | GDH-TPI counter-2 15
C/C=C(\C)C(=O)O[C@H](c1cc2ccc(=O)oc2cc1OC)[C@@H](O)C(C)(C)O	FBA Mtb inh 40 | Mtb FBA inh conf 90 | GDH-TPI counter-2 58
c1ccc(CNc2nc(Oc3ccncc3)c3sccc3n2)cc1	FBA Mtb inh 39.5 | Mtb FBA inh conf active | GDH-TPI counter-2 active
CCN1C(=O)c2cccc3c(S(=O)(=O)N(C(C)=O)c4ccc(OC(C)=O)cc4)ccc1c23	FBA Mtb inh 53.0 | Mtb FBA inh conf active | GDH-TPI counter-2 active
O=C(Cn1c2ccc(F)cc2c2nc3n(c(=O)c21)CCS3)NCC1CCCO1 (centres undefined)	FBA Mtb inh 30 | Mtb FBA inh conf 62 | GDH-TPI counter-2 55
COc1cc2ccnc(C=NO)c2cc1OC	FBA Mtb inh 42 | Mtb FBA inh conf 122 | GDH-TPI counter-2 95
COc1cccc(-c2ccc(C#N)c(OC(=O)c3ccc(Cl)cc3)n2)c1	FBA Mtb inh 95 (no result: BH1578 lux ind) | Mtb FBA inh conf 135 | GDH-TPI counter-2 106
Cc1noc(C)c1NC(=O)N(C)C[C@@H]1OCCCC[C@@H](C)Oc2ccc(NS(=O)(=O)c3c(C)noc3C)cc2C(=O)N([C@@H](C)CO)C[C@H]1C	none (no result: GDH-TPI counter-1, FBA Mtb inh, BH1578 lux ind)
COc1ccc(NC(=O)Nc2ccc3c(c2)C(=O)N([C@H](C)CO)C[C@H](C)[C@@H](CN(C)CC2CCCCC2)O3)cc1	none (no result: GDH-TPI counter-1, FBA Mtb inh, BH1578 lux ind)
CCc1c(C)c2ccc(OCC(N)=O)cc2oc1=O	FBA Mtb inh 88 | Mtb FBA inh conf inactive | GDH-TPI counter-2 inactive
C[C@H](O)[C@@H]1C(=O)N2CCc3c([nH]c4ccccc34)[C@@H]2C[C@@H]1N(C)C(=O)Nc1ccccc1	FBA Mtb inh 28 (no result: BioA inh) | Mtb FBA inh conf 52 | GDH-TPI counter-2 42
CN(C)c1ccc(-c2ccnc3c2CC(C)(C(=O)NCc2ccccc2)O3)cc1 (centres undefined)	FBA Mtb inh 48.8 | Mtb FBA inh conf inactive | GDH-TPI counter-2 inactive
N#CCCn1cc(C(N)=O)c(-c2cccs2)n1	FBA Mtb inh 29 | Mtb FBA inh conf 75 | GDH-TPI counter-2 63
CC(C)NC(=O)COC(=O)c1ccc(Cl)c(S(=O)(=O)N2CCCC2)c1	FBA Mtb inh 40 | Mtb FBA inh conf 124 | GDH-TPI counter-2 95
